We go through 40 compounds from PubChem BioAssay (NCATS).

Molecules are shown by their SMILES. Results filed as inconclusive are left out. Where a call stands in place of a potency, no number is given. Calls of active or inactive are those of the source. Calls come from the whole dose curve; as a rule, active = well fitted cell-killing curve with a large enough effect; inconclusive = small, poorly fitted or top-dose-only effect; inactive = flat fitted curve, though single readings scatter.

The nature of the experiment: Cell Viability - LYMP2-014 (AID 983). Note: nearly all actives have a fitted effect of over 50% in size. To be noted: LYMP2-014 lymphoblastoid cells, viability qHTS; series mostly up to 92.2 µM. An excerpt: NIH Chemical Genomics Center [NCGC]
NIH Molecular Libraries Screening Centers Network [MLSCN]
National Institutes of Environmental Health Sciences [NIEHS]
National Toxicology Program [NTP]
We have developed a 1536-well cell-based assay for quantitative high throughput screening (qHTS) against a number of cell lines to determine in vitro cytotoxicity of small molecules. This particular assay uses a human lymphoblastoid cell line (LYMP2-014) purchased from Coriell Institute for Medical Research.
NCGC Assay Protocol Summary:
The CellTiter-Glo luminescent cell viability assay (Promega) is a homogeneous method to measure the number of viable cells in culture. The end point readout of this assay is based on quantitation of intracellular ATP, an indicator of metabolic activity, using the luciferase reaction. Luciferase catalyzes the oxidation of beetle Luciferin to oxyluciferin and light in the presence of ATP. The luminescent signal is proportional to amount of ATP present.
Using the CellTiter-Glo luminescent cell viability assay, the amount of cellular ATP was measured in the lymphoblastoid cell line with complete culture medium following compound treatment for 24 hours. The assay was performed in opaque white Kalypsys 1536-well plates. In the screen, tetraoctylammonium bromide was used as positive control. Library compounds were measured for their ability to cause acute toxicity in the cell line, as reflected by a decrease in intracellular ATP levels, in a concentration-dependent manner. […] AC50 values were determined from concentration-response data modeled with the standard Hill equation.
qHTS protocol for CellTiter Glo lymphoblastoid cellular assay
[Step] [Parameter] [Value] [Description]
1. Reagent; 5 uL; 2500 lymphoblastoid cells/well
2. Time; 5 hr; 37 C incubation
4. Controls; 23 nL; Tetraoctylammonium bromide 6.4pM to 92 uM
5. Time; 24 hr; 37 C incubation
6. Reagent; 5 uL; CellTiter Glo reagent
7. Time; 30 min; Room Temperature
8. Detection; Luminescence; Viewlux plate reader
Keywords: cell viability, cytotoxicity, lymphoblastoid cell line, luminescence, NTPHTS, NTPHTS_NCGC, NIEHS, DSSTox, MLSMR, MLSCN, NIH Roadmap, qHTS, NCGC
For `O=C1c2ccccc2C(=O)C1c1ccc2ccccc2n1`, the Potency result was “inactive”. As for `Cc1ccccc1C`, the Potency entry was “inactive”.

For the compound `COc1c2ccoc2cc2oc(=O)ccc12`, the Potency entry was “inactive”. With `CCCCCCCCO`, the Potency result is “inactive”.

On to `C=C(C)C1CC=C(C)C(O)C1` (stereo not given), for which the Potency entry was “inactive”. In the case of `CC12CCC(CC1=O)C2(C)C` (stereo not given), the Potency result was “inactive”. `CCCCCCCCCCCCCCC1CO1` (stereo not given): the Potency entry was “inactive”. With `C=CCc1ccc(OC)c(OC)c1` the entry was “inactive”; with `COC(=O)c1ccc(C)cc1`, “inactive”; with `C=CC(=C)CCC=C(C)C`, “inactive”. Turning to `COCC(=O)O`, the Potency result is “inactive”. On to `CC(=O)OC/C=C(\C)CCC=C(C)C`, for which the Potency entry was “inactive”.

With `c1ccc2scnc2c1`, the Potency entry is “inactive”.

For the compound `O=C(O)c1ccccc1C(c1ccc(O)cc1)c1ccc(O)cc1`, the Potency entry is “inactive”. Turning to `Cc1ccc(N)c([N+](=O)[O-])c1`, the Potency result is “inactive”.

Regarding `c1ccccc1`, the Potency result was “inactive”. For `COc1cc(/C=C/c2ccccc2)oc(=O)c1`, the Potency entry is “inactive”. In the case of `O=NO`, the Potency result is “inactive”. For `Cc1ccc([N+](=O)[O-])c(C)c1`, the Potency result is “inactive”.

For `C1OCOCO1`, the Potency entry is “inactive”. Next, `O=C(O)c1ccc(O)cc1O`: “inactive”; `CCCCC(CC)CN` (stereo not given): “inactive”. As to `C=Cc1ccccc1Cl`, the Potency entry is “inactive”. In the case of `COc1ccc(/C=C/c2cc(OC)cc(=O)o2)cc1`, the Potency entry was “inactive”.

`Cc1c(N=C=O)cccc1N=C=O`: the Potency result is “inactive”. Consider `CCC(C)c1ccccc1O` (stereo not given), for which the Potency entry was “inactive”. Take `COC(=O)c1ccc(C=O)cc1`: the Potency result is “inactive”. Turning to `CCCCCCCCCCCCCC(=O)O`, the Potency entry is “inactive”. For the compound `Nc1ccc(S(=O)(=O)O)cc1`, the Potency entry is “inactive”.

Regarding `CCC(O)OC(O)CC` (stereo not given), the Potency entry was “inactive”.

As to `CN(C)C=O`, the Potency result is “inactive”. Next, `O=C1CCc2ccccc2O1`: “inactive”. Take `Cc1cccc([N+](=O)[O-])c1C`: the Potency entry is “inactive”. `CN(C)CCCCCCN(C)C`: the Potency entry is “inactive”. As for `ClCCCl`, the Potency result was “inactive”.

Consider `O=C(O)c1ccccc1`, for which the Potency result is “inactive”. On to `CCO`, for which the Potency entry is “inactive”. Regarding `CC(C)=CCCC(C)CCO` (stereo not given), the Potency result is “inactive”.

Turning to `CC1=C2[C@H](/C=C(\C)C(=O)O)CC[C@@H](C)[C@H]2CC1`, the Potency entry is “inactive”.

As for `CCCN(CCC)C(=O)SCC`, the Potency result is “inactive”.
